Compound activity deposited in PubChem BioAssay by several laboratories.
This is a sample that favours compounds with a hit; in the whole collection about 2.4% have one here.
EP2 modulator = EP2 receptor modulators, cAMP readout, primary screen, cell-based, HTRF cAMP, PGE2 stimulation. 0.83% of 260,000 active. AID 940, 2007. EP2-expressing cells, cAMP HTRF FRET, PGE2 co-stimulation. induction, % at 25 µM;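 active = compounds whose cAMP rise, as percent of the full-agonist control response, exceeds 60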;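 also: rat C6 glioma line stably carrying human EP2 under a CMV promoter; the protocol text gives 20 µM as final concentration; 100% = response of wells given 1 µM PGE2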
p97 ATPase inh = inhibitors of human p97 ATPase, primary screen, biochemical; Transitional endoplasmic reticulum ATPase (Homo sapiens), P55072; AID 1481, 2009; inhibition, % at 8 µM; 0.42% of 220,000 active; recombinant p97 ATPase, Kinase-Glo ATP luminescence, 3 h; in the data active = inhibition above about 15%;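 also: 0% = DMSO vehicle and 100% = wells lacking enzyme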
Target sequence (P55072 whole entry, looked up): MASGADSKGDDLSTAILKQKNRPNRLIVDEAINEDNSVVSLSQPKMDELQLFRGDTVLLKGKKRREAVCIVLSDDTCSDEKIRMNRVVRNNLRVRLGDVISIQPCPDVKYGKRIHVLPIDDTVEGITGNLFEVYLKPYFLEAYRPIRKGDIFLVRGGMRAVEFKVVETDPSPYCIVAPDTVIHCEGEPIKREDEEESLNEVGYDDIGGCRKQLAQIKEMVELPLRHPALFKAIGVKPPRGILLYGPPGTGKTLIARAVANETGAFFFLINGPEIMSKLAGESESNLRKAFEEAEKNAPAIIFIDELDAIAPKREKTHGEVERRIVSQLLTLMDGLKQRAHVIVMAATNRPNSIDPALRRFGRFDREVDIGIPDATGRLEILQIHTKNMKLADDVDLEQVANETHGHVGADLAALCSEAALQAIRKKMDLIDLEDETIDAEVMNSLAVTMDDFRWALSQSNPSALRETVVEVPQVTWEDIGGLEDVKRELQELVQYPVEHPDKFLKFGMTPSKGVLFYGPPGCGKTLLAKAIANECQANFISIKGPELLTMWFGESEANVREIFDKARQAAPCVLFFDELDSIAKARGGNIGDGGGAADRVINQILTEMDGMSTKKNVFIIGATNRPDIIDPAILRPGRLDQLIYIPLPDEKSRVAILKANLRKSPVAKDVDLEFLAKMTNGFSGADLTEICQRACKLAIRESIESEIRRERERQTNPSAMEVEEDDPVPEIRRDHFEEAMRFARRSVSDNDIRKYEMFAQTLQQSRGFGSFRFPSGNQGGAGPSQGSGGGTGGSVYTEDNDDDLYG
Hck Nef HTS = inhibitors of Nef-activated human Hck kinase, primary screen, biochemical, Z-Lyte FRET, 384-well, Hck-YEEI; Tyrosine-protein kinase HCK (Homo sapiens), P08631; Recombinant Hck-YEEI plus Nef, Z-Lyte FRET kinase assay; inhibition, % at 20 µM; 0.68% of 220,000 active; AID 463187, 2010;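 active = Hck-Nef kinase inhibition above about 50%, limit read from the data; inactive = inhibition below that limit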;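 also: 0% = DMSO with Hck plus Nef and 100% = Hck alone without Nef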
Arbovirus anti = antivirals against arbovirus infection, primary screen, cell-based, full library, 10K replicate subset; AID 1251, 2008; inhibition, % at 10 µM; 0.37% of 200,000 active; arbovirus infection cell-based antiviral screen; in the data active = inhibition above about 30%
PGE2 EP2 inh = human EP2 receptor antagonists, primary screen, TR-FRET cAMP, C6 glioma cells; Prostaglandin E2 receptor EP2 subtype (Homo sapiens), P43116; C6 glioma cells expressing human EP2; cells stimulated with saturating PGE2; inhibition, % at 25 µM; 0.52% of 260,000 active;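 active = percent inhibition above 40 after rounding to a whole number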;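 also: rat C6 glioma host cells with rolipram phosphodiesterase inhibitor present; the protocol text gives 20 µM as final concentration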
EP2 confirm = cAMP induction in EP2, EP4, beta2-AR and parental cells, confirmation, counter-screen for EP2 modulator project, cell-based, five parallel assays, C6 glioma, HEK293 | shares compounds with EP2 modulator | cAMP HTRF induction; plus low (about EC15) PGE2 agonist | calls only at 20 µM (by protocol) | 47% of 1,300 active;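 active = cAMP induction above 50% in the main assay while under 30% in all four parallel counter assays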;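 also: rat C6 glioma cells stably expressing human EP2 receptor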
* hit, by the source's call; i = inactive; x = not tested or not shown; + = active, no number.

SMILES	EP2 modulator	p97 ATPase inh	Hck Nef HTS	Arbovirus anti	PGE2 EP2 inh	EP2 confirm
CCOC(=O)c1c(NC(=O)CN2CCCCC2)sc(C)c1C	67.0*	-1.6	-0.9	7.0	5.8	+
Cc1ccccc1NC(=O)CSc1nc(COc2ccccc2)nc2ccccc12	84.5*	2.1	16.4	-3.5	7.2	i
CN1CCCN(C(=O)Cc2c(Cl)cccc2Cl)c2nc3ccccc3nc21	69.5*	-5.8	8.0	-8.9	8.5	+
CCC(CN1CCC(C)CC1)NC(=O)C1(c2ccccc2)CCOCC1 (stereo unspecified)	-33.1	x	x	x	4.3	x
Brc1ccc(-c2ccc(/C=N/Nc3nc(N4CCOCC4)nc(N4CCOCC4)n3)o2)cc1	66.8*	-2.3	21.8	1.3	5.1	+
CCOC(=O)CSc1nc(-c2ccccc2)nc2ccccc12	70.2*	2.2	1.4	-1.5	5.4	+
COc1cc(NC(=S)NC(=O)c2cc(C)cc(C)c2)ccc1NC(=O)c1cccs1	67.6*	3.6	8.7	-7.9	13.1	i
CC12CCC(O)CC1=CCC1C2CCC2(C)C1CCC21CCC(=O)O1 (stereo unspecified)	-17.6	-3.3	1.3	11.1	6.2	x
COC(=O)N/N=C/c1ccc(-c2ccc(Cl)cc2Cl)o1	-7.5	2.2	15.5	x	7.8	x
O=C(CSc1nc2sc3c(c2c(=O)[nH]1)CCCC3)Nc1cccc(F)c1	8.7	x	x	x	2.9	x
CC(=O)N(Cc1cccs1)Cc1cc2ccc(C)c(C)c2nc1Cl	76.5*	0.9	11.7	-3.8	7.8	i
C=CCn1c(CNC(=O)c2cccs2)nnc1SCC(=O)c1ccc(Br)cc1	52.0	-0.2	-0.5	10.2	5.3	i
c1ccc(-c2noc(-c3ccccc3-c3ccccc3)n2)cc1	50.6	2.7	1.6	1.9	9.3	+
CCOC(=O)C1CCCN(c2ncnc3c2[nH]c2cccc(OC)c23)C1 (stereo unspecified)	41.5	3.0	6.8	2.2	9.8	x
COCCn1nnnc1C(c1cc2cc(OC)c(OC)cc2[nH]c1=O)N1CCc2ccccc21 (stereo unspecified)	-17.8	x	x	x	8.7	x
Cc1cc(N=Cc2c(O)ccc3ccccc23)no1	10.2	-4.6	0.2	3.0	5.0	x
Cc1ccc(C)n1-n1cnc2scc(-c3cccs3)c2c1=O	64.5*	-1.8	3.8	-1.0	10.7	+
COc1ccc2cc(CN(Cc3ccco3)C(c3nnnn3C3CCCCC3)C(C)C)c(=O)[nH]c2c1 (stereo unspecified)	65.7*	4.4	1.4	-2.8	10.8	+
COc1ccc(S(=O)(=O)N2CCC(C(=O)NCC(C)(C)CN(C)C)CC2)cc1	7.3	x	x	x	10.2	x
CCCCCCn1c(SCC(C)C)nc2c1c(=O)[nH]c(=O)n2C	67.2*	0.6	0.8	-29.3	8.5	i
CC1CCCN(C(c2cc3cc4c(cc3[nH]c2=O)OCO4)c2nnnn2Cc2ccccc2)C1 (stereo unspecified)	-12.3	x	x	x	11.6	x
CC(=O)NCCn1c(SCC(=O)NCCC2=CCCCC2)nc2ccccc2c1=O	-27.0	-7.2	0.1	-4.9	6.9	x
Clc1ccc(-c2nc3ccccn3c2CN2CCCCC2)cc1	65.7*	-0.5	11.0	-7.1	-0.5	i
CC(C)OC(=O)CSc1nc(Cc2ccccc2)nc2ccccc12	74.4*	-1.6	21.2	3.9	7.2	+
Cc1ccc(/C=N/N(Cc2ccccc2)c2ccccc2)o1	69.1*	1.7	21.7	3.7	6.3	+
CCN(CC)S(=O)(=O)c1c(OC)cc(C)c(Cl)c1C	66.1*	5.6	8.4	-14.5	8.4	i
CC(C)c1ccc2c(c1)CCC1C(C)(C(N)=O)CCCC21C (stereo unspecified)	52.1	x	x	x	4.8	+
CCOC(=O)c1c(NC(=O)CN2CCN(C(=O)c3ccco3)CC2)sc2c1CCCC2	60.0	0.3	-8.4	-34.8	x	i
